From PubChem BioAssay come the findings set out here.

Each structure is given as a SMILES string. The source made the active and inactive calls.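 How the source made its calls: active means viability increase at or above a cutoff of the median across tested compounds plus 3 SD (cut at about 8.5% in these data, passing the limit was not always enough); inconclusive means some gains above the cutoff, reason not given; inactive means the rest.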

The nature of the assay: viability gain of MRP-1-high H69AR cells under doxorubicin, pilot screen, MRP-1 activator project, CellTiter-Glo, duplicate (AID 807).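 Further: compound pretreatment 18-22 h then 72 h combined with doxorubicin; 0% = doxorubicin alone and 100% = vehicle without doxorubicin.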 The note with it: H69AR viability with doxorubicin, CellTiter-Glo luminescence; at 10 µM; stronger effect = higher value.
Consider `c1ccc(N2CCN(c3ncnc4c3oc3ccccc34)CC2)cc1`, for which the viability increase was -0.47% (inactive).

In the case of `CCOc1cccc(-c2nc(C(N)=O)c3[nH]c(=O)n(-c4cccc(Cl)c4)c3n2)c1O`, the viability increase was -2.06% (inactive).

Take `COc1ccc(CC(=O)Nc2c3c(nn2C(C)(C)C)CS(=O)C3)cc1` (stereo not given): the viability increase is -0.14% (inactive).

Consider `CC1=C(C(=O)OCc2ccccc2)C(c2ccco2)C2=C(CC(C)(C)CC2=O)N1` (stereo not given), for which the viability increase was -6.3% (inactive).

For the compound `COc1ccc(C(=O)O)cc1Nc1cc(C)nc2ncnn12`, the viability increase was -1.14% (inactive).

As to `CCOCCCNC(=O)c1cn(CC(C)C)c(=O)c2cc(OC)c(OC)cc12`, the viability increase was -2.7% (inactive).

For the compound `COc1ccccc1C(=O)N1CCN(c2cccc(Cl)c2)CC1`, the viability increase was -4.63% (inactive).

On to `O=C(NCCn1cc(SCC(=O)N2CCOCC2)c2ccccc21)c1ccccc1`, for which the viability increase is 0.4% (inactive).

Regarding `Cc1cc2cc(CNC(=O)c3ccc(Br)o3)ccc2[nH]1`, the viability increase was -1.33% (inactive).

In the case of `COc1cccc(NC(=O)CN2C(=O)COc3ccc(Cl)cc32)c1`, the viability increase is -0.8% (inactive).

For `c1csc(Cc2nc(-c3ccc(-n4cccc4)cc3)no2)c1`, the viability increase is -0.35% (inactive).

As to `O=C1C2C3c4ccccc4C(c4ccccc43)C2C(=O)N1Cc1ccco1` (stereo not given), the viability increase is -3.21% (inactive).

Take `COc1cccc(C2CC(=O)N3CN(c4cccc(Cl)c4C)CSC3=C2C#N)c1OC` (stereo not given): the viability increase is -4.11% (inactive).

For `O=C(OCC(=O)c1cccs1)c1ccc(NC(=O)c2ccco2)cc1`, the viability increase is -3.62% (inactive).

With `O=C(Nc1ccc(N2CCN(C(=O)c3ccccc3)CC2)c(Cl)c1)c1ccco1`, the viability increase is -3.69% (inactive).
